Compounds without any hit were thinned out: in the full panel of roughly 83,000, 20% have a hit.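 Step 1: grow cells in 96-well plates. Step 2: add test compound at a single concentration. Step 3: incubate 48 h. Step 4: record percent growth.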 A number with no mark means an inactive call. The source made the active and inactive calls. Rule for the calls: active = growth percent below 10; inactive = the rest.
Assays:
Test in all cases: NCI-60 one-dose screen, 48 h (100 = growth as untreated, 0 = no growth, -100 = all killed)
Conditions in all cases: 10 µM
NCI-H23 lung = tested on: NCI-H23 lung
NCI-H226 lung = tested on: NCI-H226 lung
HOP-62 NSCLC = tested on: HOP-62 NSCLC
NCI-H460 lung = tested on: NCI-H460 lung
HOP-92 NSCLC = tested on: HOP-92 NSCLC
A549/ATCC NSCLC = tested on: A549/ATCC NSCLC
786-0 renal = tested on: 786-0 renal
COLO 205 colon = tested on: COLO 205 colon
NCI-H522 lung = tested on: NCI-H522 lung

| Structure (SMILES) | growth (NCI-H23 lung) | growth (NCI-H226 lung) | growth (HOP-62 NSCLC) | growth (NCI-H460 lung) | growth (HOP-92 NSCLC) | growth (A549/ATCC NSCLC) | growth (786-0 renal) | growth (COLO 205 colon) | growth (NCI-H522 lung) |
| --- | --- | --- | --- | --- | --- | --- | --- | --- | --- |
| COC1=CC(=O)OC(c2ccc(OC)cc2)C1 (stereo not given) | 89.2% | 110% | 105% | 109% | 98.1% | 108% | 109% | 108% | – |
| O=C(COc1cccc(/C=C2\CSc3ccc(Cl)cc3C2=O)c1)c1ccc(Cl)cc1 | 75.1% | 84.3% | 83.6% | 91.3% | 15.6% | – | 94.6% | 115% | 36.8% |
| Cc1cc(Cl)ccc1Nc1nc(C(F)(F)F)ccc1C(=O)N/N=C/c1cccc(O)c1 | 43.8% | 38.8% | 44.2% | 30.9% | 48.1% | – | -30.6% (active) | 28.2% | 40.2% |
| CC(C)(C)OC(=O)CN1CCc2c(sc3ncnc(N/N=C/c4ccccc4Br)c23)C1 | 80.2% | 83.4% | 89% | 70.9% | 73.7% | 77.6% | 77% | 62.1% | – |
| O=C(N/N=C/c1ccc([N+](=O)[O-])cc1)c1ccccc1Nc1cccc(C(F)(F)F)c1 | 91.2% | 95.2% | 89.4% | 115% | 61% | – | 73% | 131% | 88.8% |
| CC(=O)OC/C=C(/C)C[P+](c1ccccc1)(c1ccccc1)c1ccccc1 | 80.1% | 66% | 65.6% | 40.3% | 64.3% | 64.6% | 74.5% | 48.3% | – |
| COc1ccc(-c2onc(N)c2-c2cc(OC)c3c(c2)OCO3)cc1 | 44% | 77% | 29.4% | 14.9% | 63.9% | 32.2% | 47.2% | 12.4% | – |
| Cc1ccc(S(=O)(=O)N(C)CCCCCC(=O)O)cc1 | 99.1% | 99.7% | 92.3% | 107% | 110% | 95% | 95.3% | 107% | – |
| CCOC(=O)c1cc(C(=O)c2cc(OC)cc(OC)c2)n2nc(C)ccc12 | 37.2% | 78.6% | 48.4% | 10.8% | 13.9% | 26.9% | 34.4% | -11.5% (active) | – |
| COc1ccccc1N1CCCSC1=Nc1ccccc1 | 104% | 107% | -5.39% (active) | 99.7% | 68.4% | 99.2% | – | 104% | 71.9% |
| CC(C)(C)OC(=O)N1CCc2c(sc3ncnc(N/N=C/c4ccccc4Br)c23)C1 | 74% | 78% | 85.8% | 49.2% | 80.8% | 68.1% | 69.2% | 27.6% | – |
| CCOC(=O)/C(=C(\C)N)C1CC(=O)NC1=O (stereo not given) | 96.3% | 97.3% | 107% | 101% | 112% | 101% | 101% | 109% | – |
| C#CC(C)(O)[C@@H]1C[C@H](CC(=O)O)C1(C)C (stereo not given in full) | 98% | 111% | 112% | 116% | 114% | 113% | 110% | 122% | – |
| S=C(SSC(=S)N(c1ccccc1)c1ccccc1)N(c1ccccc1)c1ccccc1 | 100% | 99.2% | 97.6% | 106% | 86.2% | 82% | 105% | 132% | – |
| COc1ccccc1/C=N\N/C(N)=N\N=C\c1ccccc1OC | 26.8% | 48.5% | -24.8% (active) | 2.85% (active) | 48.9% | – | 7.99% (active) | -10.9% (active) | 4.02% (active) |
| CC(C)(O)CCl | 109% | 96.7% | 107% | 102% | 114% | 98.4% | 114% | 126% | – |
| COc1cc(N)c2ncccc2c1SC | 93.6% | 106% | 107% | 105% | 94.6% | 99.5% | 116% | 100% | – |
| CC(=O)C1N=NCC1c1ccccc1 (stereo not given) | 106% | 98% | 112% | 98.8% | 73.8% | – | 110% | 114% | 88.5% |
| COc1ccc2c(c1)C(=O)/C(=C/c1cccc(OCC(=O)c3ccc([N+](=O)[O-])cc3)c1)CO2 | -15% (active) | 70.5% | 77% | 73.9% | 60.9% | 23.7% | 82.8% | 98.4% | – |
| COc1ccc(Cl)cc1Nc1nc(C(F)(F)F)ccc1C(=O)N/N=C/c1ccc(Cl)cc1 | 64.1% | 52.1% | 44.8% | 26.9% | 25.7% | – | 13.6% | 18% | 31.6% |
| CCC(=O)OC1CCC2C3CCC(=O)OC3C(C)(CCC(=O)O)CC12C (stereo not given) | 33.1% | 60.1% | 38.5% | 42.6% | -1.1% (active) | – | -41.7% (active) | 41.7% | 24.7% |
| CC(=O)COc1ccc(Cl)cc1Cl | 106% | 93% | 110% | 110% | 91% | 107% | 103% | 114% | – |
| O=C(N/N=C/c1ccc(Cl)cc1)c1ccccc1Nc1cccc(C(F)(F)F)c1 | 91.2% | 81.2% | 72.9% | 86.8% | 73.7% | – | 86% | 108% | 77.9% |
| CC(C)=CCC/C(C)=C/CC/C(C)=C/CC/C=C(\C)CC/C=C(\C)CCC(=O)Nc1ccn(C2OC(CO)C(O)C2(F)F)c(=O)n1 (stereo not given) | 25.3% | 50.3% | 11.1% | 6.85% (active) | 10.2% | – | -11.2% (active) | 43.5% | 26.1% |
| COc1cc2ncnc(NC3CCC(O)CC3)c2cc1OC (stereo not given) | 91.2% | 92.7% | 99.2% | 102% | 89.7% | 85.9% | 85.5% | 102% | – |
| OCC1OC(n2cnc3c(NCc4ccco4)ncnc32)C(O)C1O (stereo not given) | 18% | 51.8% | 43.2% | 23.1% | -10.8% (active) | 22.2% | 18.2% | 19.6% | – |
| Cc1ccc(C2NC(=S)N3C(c4ccc(C)cc4)NC(=S)N23)cc1 (stereo not given) | 38.9% | 63.1% | -45.6% (active) | 9.7% (active) | -3.05% (active) | 32% | – | 44% | -39.2% (active) |
| COc1cc(-c2nn(-c3cccc(NC(=O)CCNc4ccc(N5CCOCC5)cc4)c3)cc2-c2ccncc2)ccc1Cl | 13.2% | 25.9% | 27.1% | 4.77% (active) | -6.34% (active) | 17.5% | 19.1% | 1.38% (active) | – |
| Cc1ccc(C(SCC(N)C(=O)O)(c2ccc(C)cc2)c2ccc(C)cc2)cc1 (stereo not given) | 18.3% | 64.1% | -48.3% (active) | 3.09% (active) | -15.3% (active) | 14.6% | – | 0.644% (active) | -66.2% (active) |
| Cc1c[nH]c(=O)n(Cc2nnc(CCC(=O)c3nc4ccccc4[nH]3)o2)c1=O | 36.9% | 31.7% | 17.7% | 9.27% (active) | 53.2% | 21.1% | 28.7% | -32.7% (active) | – |

Source: PubChem BioAssay (NCI)
